# Measurements published in PubChem BioAssay AID1117361 (Southern Research Institute, 2015).
# Hit rate of the full screen: of about 3,600 compounds, about 900 (25%) were called active. These entries were drawn from the full list. Results with a measured potency or affinity are listed apart. A number with no mark means an inactive call. No rule for the calls is given here.
# Molecular target: Protein Tat (Human immunodeficiency virus type 1 group M subtype B (isolate HXB2)) (UniProt P04608)
# Experiment: HIV-1 Tat–TAR interaction blockers – biochemical, fluorescence polarization, FAM-labeled TAR RNA, counter-screen for Vif-APOBEC3G degradation inhibitor project, dose response (AID 1117361)
# Details: Tat-TAR RNA binding; series mostly up to 100 µM; inhibition: at the top concentration
Structure (SMILES),outcome,inhibition
CCCn1c(Sc2nnnn2-c2ccccc2)n[nH]c1=O,inactive,–
N#Cc1c(-c2ccccc2)nc2n1CCS2,inactive,–
O=C(Nc1nccc(-c2cccs2)n1)c1ccccc1Cl,–,7.5%
CCOc1cc(C(=O)Nc2c3c(nn2C(C)(C)C)CS(=O)C3)cc(OCC)c1OCC (centres undefined),–,2.05%
O=C(CCCN1C(=O)c2ccccc2C1=O)NCC1CCCO1 (centres undefined),–,4.77%
CCOn1c(=O)c(=O)n(OCc2ccccc2)c2ccccc21,inactive,–
Oc1ccc(Cl)cc1-c1cc(-c2ccccc2)n[nH]1,–,3.38%
O=C(c1ccco1)N1CCN(S(=O)(=O)c2ccc(F)cc2)CC1,–,10.1%
CN1CCN(C(=O)/C(=C/c2ccc(F)cc2)NC(=O)c2ccccc2)CC1,–,1%
Cc1ccc(S(=O)(=O)Nc2ccc3c(c2)c2c(n3S(=O)(=O)c3ccc(C)cc3)CCCC2=O)cc1,inactive,–
CCCNC(=O)c1ccc2c(c1)C1C3CCC(C3)C1C(c1ccccc1)N2 (centres undefined),inactive,–
Cc1ccc(S(=O)(=O)NC(CC(C)C)C(=O)N2CCN(C/C=C/c3ccccc3)CC2)cc1 (centres undefined),inactive,–
O=C(CNC(=O)c1cccs1)OCC(=O)c1ccc2ccccc2c1,–,4.05%
c1ccc(-c2nnc(-c3ccncc3)o2)cc1,–,0.68%
O=C(COC(=O)COc1ccc(Cl)cc1Cl)NC1CCCCCC1,–,2.47%
CC(NC(=O)CC1Nc2ccccc2NC1=O)c1ccccc1 (centres undefined),–,17.6%
O=C(CC1NC(=O)NC1=O)Nc1cccc2ccccc12 (centres undefined),–,2.7%
COc1ccc(OC)c(C2NC(=O)NC(C)=C2C(=O)Nc2ccc(C)cc2)c1 (centres undefined),–,0.68%
COc1ccc(NC(=O)c2cc3ccccn3n2)cc1,–,13.5%
Cc1cccc(C)c1OCCOCCN1CCN(C)CC1,inactive,–
CCN(CC)c1ccc(C(=C2C=CC(=[N+](CC)CC)C=C2)c2ccccc2)cc1,inactive,–
O=C(Nc1nccs1)C1CCCN(S(=O)(=O)c2cccc3cccnc23)C1 (centres undefined),inactive,–
Cn1c(C(=O)N[C@@H](C(=O)O)c2ccccc2)cc2cc(Cl)ccc21,–,29.1%
COc1ccc2nc(SCC(=O)NN)cc(C)c2c1,–,4.05%
Cc1ccc(SCCC(=O)NCc2ccco2)cc1,inactive,–
CC(C)(C)c1nnc(NC(=O)c2ccc(Cl)nc2)s1,inactive,–
N#Cc1ccccc1CN1C(=O)S/C(=C/c2cccn2-c2ccc(C(=O)O)cc2)C1=O,–,22.4%

Structure (SMILES),outcome,inhibition
Cc1ccc(C(=O)O)cc1-c1ccc(/C=C2/NC(=O)N(c3ccccc3)C2=O)o1,–,10.3%
CCNc1nc(OCCNS(=O)(=O)c2cc(C)ccc2C)nc(N(C)C)n1,–,2.03%
COc1ccccc1NC(=O)C(C)NS(=O)(=O)c1ccc(F)cc1 (centres undefined),–,7.5%
CCc1ccc(OCCNC(=O)c2cccs2)cc1,–,1.35%
COc1ccccc1NC(=O)CN(c1ccccc1OC)S(=O)(=O)c1ccccc1,–,3.3%
Cc1c(C(=O)NCc2cccnc2)oc2ccccc12,–,1.35%
CCc1cccc(NC(=O)CCCCCC2NC(=O)NC2C)c1 (centres undefined),inactive,–
COC(=O)C1=C(C)NC(=O)C1(NS(=O)(=O)c1ccc(C)cc1)C(F)(F)F (centres undefined),–,2.05%
Cc1ccc(C)c(NC(=S)NCc2ccccc2)c1,–,9.07%
CN1c2ccsc2/C(=N/NC(=O)c2c(F)cccc2F)CS1(=O)=O,–,10.2%
O=C(O)C1=C(C(=O)Nc2ccc(F)c(Cl)c2)CCCC1,–,10.1%
COC(=O)CSc1nnc(CNC(=O)c2cccs2)n1-c1cc(OC)ccc1OC,inactive,–
Cc1ccc(NC(=O)CSc2nnc(C3CCCCC3)n2N)cc1F,–,0.68%
CCOC(=O)C1CCCN(c2ncnc3c2cnn3-c2ccc(Cl)cc2)C1 (centres undefined),–,29.7%
O=C(O)c1cccc(S(=O)(=O)Nc2ccccc2Cl)c1,inactive,–
CCOc1cccc(NC(=O)C2CCCN(S(=O)(=O)c3ccc(OC)cc3)C2)c1 (centres undefined),inactive,–
COc1cccc(NC(=O)C2CCCN2C(=O)OCc2ccccc2)c1 (centres undefined),–,4.05%
O=c1nc(N2CCOCC2)nc2n1CCO2,–,0.68%
Cc1cc(=O)n2nc(N3CCCC(C(=O)NC4CCC(C)CC4)C3)sc2n1 (centres undefined),inactive,–
CN(C)c1nc(OCCNC(=O)COc2ccc(Cl)cc2Cl)nc(N2CCOCC2)n1,inactive,–
Cc1ccc(NC(=O)CSc2nc(CSc3ccc(C)cc3)cc(=O)[nH]2)cc1,inactive,–
CCCCC(=O)Nc1ccc(C(=O)NN2C(=O)c3ccccc3C2=O)cc1,–,2.73%
O=C1c2cnc3nc(SCc4ccccc4)nn3c2CC2c3ccccc3CCN12 (centres undefined),–,1.36%
COc1ccc(S(=O)(=O)NCCSCc2ccco2)cc1Cl,–,23.9%
CC(=O)Nc1ccc(S(=O)(=O)Nc2ccc(NC(=O)c3ccco3)cc2)cc1,inactive,–
FC(F)(F)c1cccc(Oc2ccc3c(C(F)(F)F)cc(C(F)(F)F)nc3n2)c1,inactive,–
O=C(Cc1c(F)cccc1Cl)NNC(=O)c1ccccc1Cl,inactive,–
